# Source: PubChem
# Rows were chosen to be rich in hits. Some 27% of all compounds tested hit in one or more screens of this group.
# CYP2C9 act: CYP2C9 (human) activation; actives 1.4% (n = 96,000); activation factor at 5 µM; P11712; recombinant CYP2C9, luciferin-H conversion, luminescence; hits give high values; factor 1 = untreated enzyme, 0 = blocked;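 active = activation factor of 2 or more for CYP2C9 at a 5 µM dose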
# CYP2C19 inh: human CYP2C19 inhibition; P33261; CYP2C19 Supersomes, luciferin-H EGE luminescence, 30 min; inhibition, % at 5 µM; actives 21% (n = 96,000);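 active = CYP2C19 inhibition above a set limit at 5 µM in the primary screen, cut at about 50% in these data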
# CYP2C9 inh: human CYP2C9 inhibition | CYP2C9 Supersomes, luciferin-H conversion, luminescence | inhibition, % at 5 µM | actives 20% (n = 96,000) | AID 777;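 active = blocking of liver enzyme CYP2C9 beyond about 50% at 5 µM, limit read from the data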
# CYP2C19 activ: activators of human cytochrome P450 2C19 | P33261 | AID 1025 | 96,000 tested, under 10 active | recombinant CYP2C19, luciferin-H EGE luminescence; hits give high values; 0 = fully inhibited enzyme, 1 = untreated enzyme | activation factor at 5 µM;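 active = activation factor of at least 2 at 5 µM in the primary screen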
# sEH act: increases human soluble epoxide hydrolase activity; P34913; activation, % at 2 µM; purified human sEH enzymatic activity, activator screen; actives 0.04% (n = 91,000); in the data active = activation above about 37%
# Target sequence (P34913 whole entry, looked up): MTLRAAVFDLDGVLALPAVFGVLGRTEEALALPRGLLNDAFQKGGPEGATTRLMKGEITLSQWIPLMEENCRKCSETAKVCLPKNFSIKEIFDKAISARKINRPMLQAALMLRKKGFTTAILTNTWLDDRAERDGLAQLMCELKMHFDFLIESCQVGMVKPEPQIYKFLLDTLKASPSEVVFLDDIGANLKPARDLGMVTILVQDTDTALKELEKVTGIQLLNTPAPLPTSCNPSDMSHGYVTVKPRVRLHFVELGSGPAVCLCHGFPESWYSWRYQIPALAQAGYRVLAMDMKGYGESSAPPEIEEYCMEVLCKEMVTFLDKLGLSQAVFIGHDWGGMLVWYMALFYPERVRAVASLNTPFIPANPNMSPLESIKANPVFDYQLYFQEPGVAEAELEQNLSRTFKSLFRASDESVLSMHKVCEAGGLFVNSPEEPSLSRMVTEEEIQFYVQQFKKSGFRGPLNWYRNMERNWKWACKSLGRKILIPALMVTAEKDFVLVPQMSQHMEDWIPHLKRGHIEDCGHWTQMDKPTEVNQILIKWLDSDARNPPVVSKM
# sEH inhibitor: soluble epoxide hydrolase (human) inhibition. actives 0.34% (n = 91,000). P34913. recombinant human sEH enzymatic activity assay. inhibition, % at 2 µM; in the data active = inhibition above about 80%
# Hits are given with their value; – = inactive; · = no result shown.
SMILES,CYP2C9 act,CYP2C19 inh,CYP2C9 inh,CYP2C19 activ,sEH act,sEH inhibitor
Cc1ccc(C(=O)CSc2nc3cccnc3n2C)cc1,–,–,–,–,–,–
CCOC(=O)CSc1nc(C(C)(C)C)cc(C(F)(F)F)c1C#N,–,–,–,–,–,–
Cc1nn(-c2ccccc2)c(C)c1/C=N/NC(=O)c1cc(-c2ccc(Cl)s2)[nH]n1,–,–,–,–,–,–
COC(=O)C1=CNC=C(C(=O)OC)C1c1ccc(C(=O)OC)cc1,–,99,95,–,·,·
O=C(CN(CC1CCCO1)C(=O)CCC(=O)Nc1nccs1)NCc1ccccc1 (stereo unspecified),·,·,·,·,–,–
COc1cc(NC(=O)c2cccs2)c(C(=O)OCC(=O)NC(C)c2ccccc2)cc1OC (stereo unspecified),–,64,90,–,–,–
Cc1cc(NC(=O)CN2CCN(c3ccccc3O)CC2)no1,–,–,–,–,–,–
COc1cccc(Nc2nc(-c3cccc(N4C(=O)c5ccccc5C4=O)c3)cs2)c1,–,–,62.5,–,–,–
Cc1ccc(C)c(CN2C(=O)C(C)Oc3ccc(C)cc32)c1 (stereo unspecified),–,–,–,–,–,–
CC(CC(=O)Nc1ccc(Cl)c([N+](=O)[O-])c1)c1ccccc1 (stereo unspecified),–,75.9,73.5,–,–,–
COC(=O)c1ccccc1NC(=O)C1CCN(C(=O)c2cc(OC)c(OC)c(OC)c2)CC1,–,–,91,–,–,–
O=S(=O)(c1ccc(Cl)cc1)N1CCC(N2CCCCCC2)CC1,–,–,–,–,·,·
COc1ccc(N2C(=O)[C@@H]3[C@H](C2=O)[C@H]2c4ccccc4C=CN2[C@@H]3C(=O)Nc2ccccc2)cc1,–,–,62,–,–,–
CCOC(=O)N1CCC(N2C(=O)c3ccccc3C2Nc2ccc3c(C)cc(=O)oc3c2)CC1 (stereo unspecified),–,–,81,–,–,–
Cc1ccc(C)c(/C(O)=C2/C(=O)C(=O)N(CCN3CCOCC3)C2c2ccco2)c1 (stereo unspecified),–,–,–,–,–,–
COc1ccc(-c2nc(C#N)c(NCc3ccc(C)cc3)o2)cc1OC,–,–,53,–,–,–
Cc1onc(COc2ccccc2O)c1Br,–,73,–,–,–,–
Cc1c(C(=O)N2CCN(c3ccccc3)CC2)sc2ncnc(N3CCN(c4ccccc4)CC3)c12,·,·,·,·,–,–
C=CCn1c(=O)c2ccccc2n2c(SCc3nc(N)nc(Nc4ccccc4C)n3)nnc12,–,–,–,–,–,–
COCCn1nnnc1C(c1ccc2ncccc2c1)N1CCc2ccccc21 (stereo unspecified),–,94,80,–,–,–
CCN(CC)S(=O)(=O)c1cc(C(=O)Nc2nncs2)c(Cl)cc1Cl,–,–,–,–,–,–
CCOC(=O)c1c(C)[nH]c(C)c1C(=O)CSc1nnc(-c2ccncc2)n1C,–,98,63,–,–,–
Cc1cc(C(=O)NCCCN2CCOCC2)n(-c2ccccc2)n1,–,–,–,–,–,–
O=S(=O)(Nc1nc2ccc(S(=O)(=O)N3CCCC3)cc2s1)c1ccc(F)cc1,–,–,100.3,–,–,–
CC(C)CCNC(=O)C(c1cccs1)N(CC1CCCO1)C(=O)Cn1nnc2ccccc21 (stereo unspecified),–,–,–,–,–,–
COc1ccccc1NCc1nnc(SCC(=O)N/N=C/c2ccco2)n1-c1ccc(Cl)cc1Cl,–,–,–,–,–,–
COC(=O)CC1SC(=O)NC1=Nc1ccc(C)cc1 (stereo unspecified),–,75,–,–,·,·
C=CCc1cc(C)cc(C)c1OCCn1cncn1,·,·,·,·,–,–
